# According to PubChem BioAssay (NCI):
# This is part of a sample that, as a whole, favours compounds with a hit. Of some 83,000 tested, about 20% had one in any assay.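 The test compound was applied at a single concentration to cells in 96-well plates for 48 hours, and percent growth was recorded.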 A number with no mark means an inactive call. Active and inactive are the calls of the source. How the source made its calls: active means growth percent below 10; inactive means the rest.
# Key:
# Test in all cases: NCI-60 one-dose screen, 48 h (100 = growth as untreated, 0 = no growth, -100 = all killed)
# Conditions in all cases: 10 µM unless noted
# [1] = tested on: HCT-15 colon
# [2] = tested on: HT29 colon
# [3] = tested on: SNB-75 CNS
# [4] = tested on: SNB-19 CNS
# [5] = tested on: PC-3 prostate
# [6] = tested on: SK-MEL-5 melanoma
# [7] = tested on: UACC-62 melanoma
# [8] = tested on: LOX IMVI melanoma
# [9] = tested on: SK-MEL-28 melanoma
SMILES,growth [1],growth [2],growth [3],growth [4],growth [5],growth [6],growth [7],growth [8],growth [9]
CCCCCCCCCCCCS(=O)CC(C)O (stereo unspecified),104%,110%,78.3%,98.6%,99.3%,103%,92.6%,111%,102%
O=C1Nc2ccccc2C12CC(c1ccc(Cl)cc1)=NN2 (stereo unspecified),97.7%,97.1%,76%,90.9%,78.2%,92.4%,95%,99.5%,97.7%
O=S(=O)(Nc1ccc(F)c(Cl)c1)c1ccc(-c2cnc(C3CC3)o2)cc1,22.3%,-3.16% (active),-14.4% (active),49.3%,24.9%,6.59% (active),28.3%,42.8%,62.5%
CCCCCN(CCCCC)CCC[C@@H](C)[C@H]1CC[C@H]2[C@@H]3[C@H](OCCCN)C[C@@H]4C[C@H](OCCCN)CC[C@]4(C)[C@H]3C[C@H](OCCCN)[C@]12C,72.3%,24.5%,70.6%,61%,80.5%,25.1%,13.6%,3% (active),27.9%
NCCN1CCN(c2nccc(-c3ccc4ccccc4c3)n2)CC1,4.28% (active),-33.6% (active),82.1%,63.9%,45.6%,54.9%,-65.3% (active),-64.8% (active),-43.4% (active)
Oc1cccc(Nc2nccc(-c3ccc4ccccc4c3)n2)c1,22.2%,56.8%,23.3%,28.7%,28.1%,32.5%,32.9%,32.5%,49.5%
Cl/C(=N\Nc1ccccc1)c1ccccc1,93.4%,103%,67.4%,100%,78%,93.8%,78.2%,97%,101%
c1c2c(cc3c1OCO3)Cc1cc3c(cc1Cc1cc4c(cc1C2)OCO4)OCO3,103%,108%,73%,106%,99.8%,108%,108%,95.8%,103%
COc1ccc(-c2cc(NC(=O)Nc3ccc(O)cc3)no2)cc1,49.5%,98.8%,62.6%,91.5%,57.6%,82.3%,44.5%,7.79% (active),101%
O=c1c2cccc3c(Nc4ccccn4)ccc(c32)c2nc3ccccc3n12,59.2%,64.6%,78.6%,89.9%,64%,51.8%,64.3%,69.6%,101%
COc1ccc(/C=c2/c(=O)[nH]c3nc4sc(C)c(C)c4c(=O)n23)cc1,73.2%,88.1%,93.2%,88.4%,91%,90.8%,80.4%,91.1%,102%
Cc1ccc(S(=O)(=O)N(CCc2ccc(Cl)cc2)S(=O)(=O)c2ccc(C)cc2)cc1,94.5%,86%,67.7%,94.6%,85.9%,87.6%,78.1%,92.4%,93.9%
CC(=O)OCC(=O)C1CCC=CC1OC(C)=O (stereo unspecified),103%,107%,80.9%,93.5%,105%,97.7%,95.4%,96.1%,108%
COc1c(Cl)cc(Cl)cc1Cl,116%,108%,116%,103%,111%,109%,100%,107%,127%
N=S(=O)(NC(=O)c1ccc(Cl)cc1Cl)c1ccc(Br)s1 (stereo unspecified),82.4%,111%,108%,85.5%,102%,94.7%,112%,98.1%,111%
C[C@@H]1CC[C@@H]2[C@@H]1[C@H](OC(=O)/C=C/c1ccccc1)[C@]1(C3CCCCC3)C[C@@H](OC(=O)CO)[C@@]2(C)O1,66.2%,38.4%,88.4%,88.2%,22.8%,85.9%,73.3%,76%,83.8%
O=[N+]([O-])c1cccc(C2CC(c3ccccc3)=Nc3ccccc3S2)c1 (stereo unspecified),84.7%,44.1%,68.2%,87.2%,77.4%,94.8%,88.4%,22.6%,96.4%
Oc1ccc(Nc2nccc(-c3ccc4ccccc4c3)n2)cc1,16.9%,39.3%,36%,50.9%,48.6%,39.8%,39.4%,27.1%,50.6%
CC(=O)OCC1OC(OC2=C(CC=C(Cl)Cl)C(=O)c3ccccc3C2=O)C(OC(C)=O)C(OC(C)=O)C1OC(C)=O (stereo unspecified),56.9%,90.8%,71.1%,99.3%,47.4%,66.3%,86.1%,39.9%,91.4%
Cc1ccc(NC(=O)c2sc3nc4c(cc3c2N)C(=O)CCC4)cc1C,30.6%,9.71% (active),-10.3% (active),69.3%,22.4%,26.9%,39.6%,39.2%,37.3%
CN1CCCCC1CCN1c2ccccc2Sc2ccc(Cl)cc21 (stereo unspecified),49.3%,31.4%,7.16% (active),97%,59.5%,55.7%,77.9%,68.1%,75%
CCOC(=O)C(CC)n1c(=O)c2cc(OC)c(OC)cc2c2cnc3[nH]ccc3c21 (stereo unspecified),75%,76.9%,45.3%,90.8%,57.1%,80.9%,63.2%,44.8%,90.7%
CCCCNc1ccc2c3c1cccc3c(=O)n1c3ccccc3nc21,76.2%,80.4%,73.4%,101%,85.5%,75.5%,85.9%,75.9%,103%
O=C(N/N=C/c1ccc(O)cc1O)c1cccnc1,30.7%,46.1%,37.7%,70.5%,53.2%,39.3%,34.2%,21.8%,50.4%
COc1ccc2[nH]c(=O)c(/C=C/C(=O)c3ccc(Nc4nccc(-c5ccc6ccccc6c5)n4)cc3)cc2c1,110%,102%,95.7%,91.9%,98.2%,101%,88.7%,100%,108%
Cc1ccc(C2CC3c4ccccc4C2C2CCCCN32)cc1 (stereo unspecified),99.8%,90.4%,69.9%,87.4%,80%,76.4%,99.3%,84.4%,96.4%
CN1CCN(c2ccc3nc(-c4ccc5nc(-c6ccc(OCCC(C)(C)C)cc6)[nH]c5c4)[nH]c3c2)CC1,56.3%,-82.3% (active),90.1%,-67.6% (active),-72.6% (active),80.2%,88.1%,-73.7% (active),-59.2% (active)
COc1cccc2c1C(=O)c1c(O)c3c(c(O)c1C2=O)C[C@@](O)(/C(C)=N/NC(=O)c1ccc(Cl)cc1)C[C@@H]3OC1CC(N)C(O)C(C)O1 (stereo partly specified),16.4%,-42.6% (active),-84.3% (active),5.54% (active),-36.5% (active),-45.2% (active),-72.8% (active),-44.6% (active),-32.3% (active)
Cc1cc(Nc2nc(-c3cccnc3)nc3ccccc23)n[nH]1,29.7%,23.4%,-32.9% (active),77.6%,58.7%,73.8%,49.3%,20.1%,50.5%
